PubChem BioAssay AID2551 (National Center for Advancing Translational Sciences (NCATS), 2010)
Values joined by “and” are separate entries in the source; they are usually repeats but may differ in a detail not shown here. Identical values can stand only once. Screen size: about 310,000 compounds; about 17,000 (5.5%) were called active. Roughly 11% stayed inconclusive and do not appear here. Shown is part of a subset that was picked to be rich in actives. Where a call stands in place of a potency, no number is given. A number with no mark means an inactive call. Calls come from the whole dose curve; as a rule, active = well fitted inhibition curve with a large enough effect; inconclusive = small, poorly fitted or top-dose-only effect, or effect the other way; inactive = no such curve, though single readings can be large or run the other way.

biological target: Nuclear receptor ROR-gamma (Mus musculus) (UniProt P51450); test: qHTS for inhibitors of ROR gamma transcriptional activity; details: Drosophila S2 Gal4-RORgamma UAS-luciferase reporter, 20 h; series mostly up to 53.6 µM; note: nearly all actives have a fitted effect of over 60% in size
Procedure, shortened: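 Luminescence from a UAS-regulated Photinus luciferase reporter in stably transfected Drosophila Schneider cells is measured; decreased signal marks ROR gamma inhibition. Fusion expression is induced by 700 uM copper sulfate for 20 hr.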
Potency is the fitted concentration of half-maximal effect.

Nuclear receptor ROR-gamma (Mus musculus), sequence (P51450 whole entry, looked up, the tested form may be a part): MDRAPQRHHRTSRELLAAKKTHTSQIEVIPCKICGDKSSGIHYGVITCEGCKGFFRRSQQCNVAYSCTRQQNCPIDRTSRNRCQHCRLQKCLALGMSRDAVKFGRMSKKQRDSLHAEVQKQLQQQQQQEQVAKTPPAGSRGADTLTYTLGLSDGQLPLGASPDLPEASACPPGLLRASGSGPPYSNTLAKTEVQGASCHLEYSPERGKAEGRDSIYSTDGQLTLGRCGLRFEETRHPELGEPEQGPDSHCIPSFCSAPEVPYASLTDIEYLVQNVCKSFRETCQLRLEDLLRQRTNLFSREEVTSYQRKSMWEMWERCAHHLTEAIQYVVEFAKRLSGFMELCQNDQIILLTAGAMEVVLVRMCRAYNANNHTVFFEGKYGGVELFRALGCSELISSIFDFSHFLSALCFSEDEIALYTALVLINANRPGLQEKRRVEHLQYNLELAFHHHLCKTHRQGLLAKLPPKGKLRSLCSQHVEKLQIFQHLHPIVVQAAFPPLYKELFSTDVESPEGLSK

Row | Compound | Potency | activity change, negative = inhibition
1 | COc1ccc(C(=O)CC(=O)c2ccc(C)cc2)c(O)c1 | 10 µM (active) | –
2 | O=C(/C=C/c1ccc([N+](=O)[O-])o1)NNC(=O)c1ccc(F)cc1 | 2.82 µM (active) | –
3 | Cc1nc2ccccc2nc1N/N=C/c1ccc(O)cc1O | 11.2 µM (active) | –
4 | Cc1ccc(CSCC(N)C(=O)O)cc1 (configuration not stated) | inactive | –
5 | Cc1[nH]c2ccccc2c1C(=O)COC(=O)C(C)C | inactive | –
6 | CCOc1ccc(CN2CCN(Cc3ccc4cc(F)ccc4n3)CC2CCO)cc1 (configuration not stated) | inactive | –
7 | CCCCNC(=O)c1ccc(-n2c(=S)[nH]c3ccccc3c2=O)cc1 | inactive | –
8 | Cc1ccc(/C=N/NC(=O)CNC(=O)COc2ccccc2)o1 | inactive | –
9 | CC(=O)NC(C)c1nc2ccccc2n1Cc1ccccc1F (configuration not stated) | inactive | –
10 | C=CC[n+]1c(-c2ccc(C)cc2)csc1NNC(=O)Nc1ccccc1 | 14.1 µM (active) | –
11 | CCn1c(=O)cc(O)c2ccccc21 | inactive | –
12 | CS(=O)(=O)N1CCN=C1SCc1ccc(F)cc1 | inactive | –
13 | Brc1ccccc1/C=N/Nc1nc2ccccc2o1 | 2.51 µM (active) | –
14 | COc1ccccc1-c1nnc(SCC(=O)Nc2cc(C)on2)o1 | inactive | –
15 | COc1cc(NS(=O)(=O)c2ccc3ccccc3c2)c2ncccc2c1 | 1.12 µM (active) and 178 nM (active) | –
16 | O=C(Nc1cccc(-c2cscn2)c1)C1CCN(Cc2ccsc2)CC1 | inactive | –
17 | Cc1noc(C)c1/C=N/Nc1ccc2ccccc2n1 | inactive | –
18 | COc1ccc(OC)c(CCNC(=O)c2nn(C)c3c2CS(=O)(=O)c2ccccc2-3)c1 | inactive | –
19 | O=C1NCC(=O)N(Cc2ccccc2)/C1=C/c1ccccc1 | inactive | –
20 | COc1ccc(-c2noc(CCCC(=O)NC3CCCC3)n2)cc1OC | inactive | –
21 | Cc1cc(-c2ccc(/C=N/n3cnnc3)o2)c([N+](=O)[O-])cc1C | inactive | –
22 | O=C(CSCc1ccccc1)N1CCc2ccccc21 | inactive | –

Row | Compound | Potency | activity change, negative = inhibition
23 | COCCOC1CCN(C(=O)c2ccc(OC)c(OC3CCN(C(C)C)CC3)c2)CC1 | inactive | –
24 | Cn1cc(CCC(=O)NC2CC2)c2ccccc21 | inactive | –
25 | COc1ccc2c(CC(=O)N3CCc4cc(OC)c(OC)cc4C3)coc2c1 | inactive | –
26 | Cn1sc(NC(=O)c2ccccc2)nc1=O | inactive | –
27 | COc1cccc(NC(=O)c2ccccc2N(Cc2ccccc2)S(C)(=O)=O)c1 | inactive | –
28 | Cc1ccc(C(=O)Cn2cccn2)cc1 | inactive | –
29 | COc1ccc(CCNC(=O)c2cnc(Cl)c(Cl)c2)cc1 | inactive | –
30 | COc1ccc(OC)c(C(C)NC(=S)Nc2ccc(S(=O)(=O)Nc3ncccn3)cc2)c1 (configuration not stated) | inactive | –
31 | O=C(CN(C(=O)CCC(=O)Nc1nccs1)c1ccc(F)cc1)NCc1ccc2c(c1)OCO2 | inactive | –
32 | CCN1CCN(C2CCCCC2NS(=O)(=O)c2ccc(Cl)cc2)CC1 (configuration not stated) | inactive | –
33 | CC1(c2ccc3ccccc3c2)NC(=O)N(CC(N)=O)C1=O (configuration not stated) | inactive | –
34 | O=C(O)c1ccccc1-c1ccccc1C(=O)NCCc1ccccc1 | inactive | –
35 | Cc1cc(C)cc(N(CC(=O)NC2CCCC2)C(=O)CCC(=O)Nc2cc(C)on2)c1 | inactive | –
36 | CCCCCC(O)(CCN1CCCCC1)c1ccccc1 (configuration not stated) | inactive | –
37 | COc1ccccc1Oc1nc(-c2cccnc2)nc2ccccc12 | inactive | –
38 | COc1cccc(NC(=O)C2CCCN(c3ncnc4c3nc3n4CCCCC3)C2)c1 (configuration not stated) | inactive | –
39 | CC1CCCC(C)N1CCCNC(=O)c1cc2c(=O)n(C)c3ccccc3c2n1C (configuration not stated) | inactive | –
40 | COc1ccc(-c2noc(CNC(=O)C(C)Oc3ccccc3)n2)cc1 (configuration not stated) | inactive | –
41 | Cc1ccc(Cl)cc1NC(=S)N(CCN(C)C)Cc1cccs1 | 11.2 µM (active) | –
42 | C=CCn1c(CNS(=O)(=O)c2ccc(Br)cc2)nnc1SC | inactive | –
43 | CCNc1ncc2ncc(=O)n(CCc3ccccc3)c2n1 | inactive | –
44 | Cc1scc(C(=O)NNC(=S)NCC(C)C)c1C | 1.78 µM (active) | –

Row | Compound | Potency | activity change, negative = inhibition
45 | CC(C)CC(=O)Nc1ccc(Cc2ccncc2)cc1 | inactive | –
46 | O=C(NCc1ccccn1)c1cc(Br)ccc1Cl | inactive | –
47 | Nc1ccc(C(=O)Nc2ccccc2N)cc1 | inactive | –
48 | CCOC(=O)c1c(C)[nH]c(=S)c(C#N)c1-c1ccccc1 | 12.6 µM (active) | –
49 | O=c1c(O)c(-c2ccc(O)cc2)oc2ccccc12 | 7.94 µM (active) | –
50 | COc1ccc(S(=O)(=O)NCCc2cc3ccc(C)c(C)c3[nH]c2=O)cc1 | inactive | –
51 | Cc1cccc(NC(=O)C2CCCN(C(=O)Nc3ccc(F)cc3)C2)c1C (configuration not stated) | inactive | –
52 | CC(C)(C)C1CCC(C(=O)NCC(c2cccs2)N2CCOCC2)CC1 (configuration not stated) | inactive | –
53 | CCCc1nc2sc3c(c2c(=O)n1NC(=O)CCCl)CCCC3 | inactive | –
54 | O=C(NC1CCN(Cc2ccccc2)CC1)c1c(F)cccc1F | inactive | –
55 | CCc1nc(Nc2ccc(NC(C)=O)cc2)c2oc3ccccc3c2n1 | inactive | –
56 | CC(C)(C)c1ccc(C(=O)N2CCC(C(=O)N3CCCCC3)CC2)cc1 | inactive | –
57 | O=C(CCc1n[nH]c(=O)[nH]c1=O)N/N=C/c1ccc(Br)o1 | inactive | –
58 | CC(=O)Nc1nc2ccccc2n1Cc1ccc(C)cc1 | 1.26 µM (active) | –
59 | COc1ccccc1NC(=O)CSc1nc2sc3c(c2c(=O)n1-c1ccccc1)CCN(C)C3 | inactive | –
60 | Cc1ccc(NC(=O)c2ccn(C(=O)Nc3ccccc3)n2)c(C)c1 | inactive | –
61 | CC(C)(C)NC(=O)CSc1nnc(NC(=O)CCc2ccccc2)s1 | – | 5.59% [at 1.91 µM]
62 | CCCN1C2CCCC1CC(NC(=O)NC13CC4CC(CC(C4)C1)C3)C2 (configuration not stated) | inactive | –
63 | CCOC(=O)N1CCN(CC(=O)c2c(C)[nH]c3ccccc23)CC1 | inactive | –
64 | O=C(Cc1ccc(Br)cc1)N1CCN(c2ccccn2)CC1 | inactive | –
65 | Cc1cc(-n2nc(C)cc2C)n2nc(C)c(-c3ccccc3)c2n1 | inactive | –
66 | C=C1C(=O)C23C(O)C1CCC2[C@]12COC3(O)C(O)C1C(C)(C)CC[C@H]2O (some centres not stated) | 0.708 µM (active) | –

Row | Compound | Potency | activity change, negative = inhibition
67 | COc1ccc(CCNC(=O)CCNS(=O)(=O)c2cc(Br)cnc2N)cc1OC | inactive | –
68 | CCC1Oc2ccccc2N(CC(=O)NCCCN2CCN(CC)CC2)C1=O (configuration not stated) | inactive | –
69 | CCN(CC)CC(=O)Nc1sc2c(c1C(=O)c1ccccc1C)CCC2 | 7.08 µM (active) | –
70 | CCOC(=O)c1sc(NC(=O)c2cc(S(=O)(=O)N3CCOCC3)ccc2C)nc1C | inactive | –
71 | CCc1ccc(NC(=O)CS(=O)CC(=O)NCCCc2ccccc2)cc1 (configuration not stated) | inactive | –
72 | C/C(CC(=O)Nc1ccc(C)cc1C)=N\NC(=O)C(C)C | inactive | –
73 | S=c1[nH]nc(CSCc2ccc(Cl)cc2Cl)n1-c1ccccc1 | 1.26 µM (active) | –
74 | COc1ccc(NC(=S)NCCN2CCC(C)CC2)cc1 | inactive | –
75 | O=C(CN1CCC(NC(=O)C2CC2)CC1)Nc1ccccc1[N+](=O)[O-] | inactive | –
76 | O=C(CSc1nc2ccccc2o1)N/N=C/c1ccccc1C(=O)O | inactive | –
77 | COc1cccc(/C=C2\Sc3ccc(C(=O)NCC4CCCO4)cc3N(C)C2=O)c1 (configuration not stated) | inactive | –
78 | CCSc1nc(O)c(C(c2cccc(OC)c2)c2c(O)nc(SCC)[nH]c2=O)c(=O)[nH]1 | inactive | –
79 | COc1ccc(N(Cc2cc3ccc(C)cc3[nH]c2=O)S(=O)(=O)c2ccccc2)cc1 | inactive | –
80 | CC(C)n1c(C(O)c2ccccc2)nc2ccccc21 (configuration not stated) | inactive | –
81 | CCn1c(O)c(N=NC2=NC(=O)CS2)c2cc(C)ccc21 | 4.47 µM (active) | –
82 | CCOC(=O)c1cccc(NC(=O)CCc2nnc3ccc(N4CCOCC4)nn23)c1 | inactive | –
83 | Cc1ccc(C)c(S(=O)(=O)N2CCCOC2CNC(=O)C(=O)NC2CCCCC2)c1 (configuration not stated) | inactive | –
84 | Oc1c(CN2CCN(c3ccc(F)cc3)CC2)cc(Cl)c2cccnc12 | 0.562 µM (active) | –
85 | CCOC(=O)C1CCN(Cc2nnc(-c3cccc(Br)c3)o2)CC1 | inactive | –
86 | CCc1ccc(N(CC(=O)Nc2sc3c(c2C(=O)OC)CCCC3)S(C)(=O)=O)cc1 | inactive | –
87 | CCCCCc1ccc(-c2ccc(C(=O)O)cc2)nc1 | 6.31 µM (active) | –
88 | O=C(NCCCc1ccccc1)C1CCC(=O)N(CCc2ccc(Cl)cc2)C1 (configuration not stated) | inactive | –

Row | Compound | Potency | activity change, negative = inhibition
89 | O=C(N/N=C/c1ccc2c(c1)OCO2)c1ccc(Cn2cc([N+](=O)[O-])cn2)o1 | inactive | –
90 | COc1ccc(S(=O)(=O)N2CCC(C(=O)NCc3ccco3)CC2)cc1C | inactive | –
91 | COc1ccc(OCCC(=O)c2ccc(OC)cc2)cc1 | inactive | –
92 | CCc1c(C)c2ccc(OC3CCCCC3=O)cc2oc1=O (configuration not stated) | inactive | –
93 | CCCOc1ccc(C(=O)NCCc2ccccc2)cc1 | 11.2 µM (active) | –
94 | Cc1ccc(NC(=O)C2CC2c2ccccc2)cc1 (configuration not stated) | inactive | –
95 | CC(C)[C@H](NC(=O)N1CCn2c1nc1ccccc12)C(=O)NCc1ccc2c(c1)OCO2 | inactive | –
96 | Brc1ccc(OCCn2ccnc2)cc1 | inactive | –
97 | Cc1cccc(C(=O)c2cccc(C)c2)c1 | inactive | –
98 | O=C(C[n+]1ccccc1)N/N=C/c1ccc(O)cc1 | inactive | –
99 | Cc1cccc(NC(=O)c2nc(S(=O)(=O)Cc3ccccc3)ncc2Cl)c1 | 7.08 µM (active) | –
100 | CNC(=S)N1N=C(c2ccccc2)CC1c1ccc(Br)cc1 (configuration not stated) | 11.2 µM (active) | –
101 | Brc1ccc(-c2csc(N/N=C/c3ccc4c(c3)OCO4)n2)cc1 | 10 µM (active) | –
102 | O=[N+]([O-])c1cc([N+](=O)[O-])c(Oc2cc(F)cc(F)c2F)cc1NN1CCCCC1 | inactive | –
103 | Cc1cnc(NC(=O)c2ccccn2)s1 | 0.794 µM (active) | –
104 | Cc1ccc(F)cc1NC(=O)c1ccc2c(c1)OCO2 | inactive | –
105 | CCOc1ccc(CC(=O)NC2CCN(Cc3ccccc3)CC2)cc1 | – | 11.1% [at 1.91 µM]
106 | Cn1c(=O)c2c(nc(NCCc3ccccc3)n2Cc2ccccc2)n(C)c1=O | 11.2 µM (active) | –
107 | CC(C)(C)C(=O)Cn1c(NCCO)nc2ccccc21 | inactive | –
